The text below walks through data of paper PMC11006913.

Common to all, as to assay: PBM; 200 nM protein, PBS
Holding throughout (conditions): dsDNA, one strand shown

Assay [1] concerns the target T1, SIX6 (Homo sapiens, UniProt O95475 114-200, L167I).
T1 sequence: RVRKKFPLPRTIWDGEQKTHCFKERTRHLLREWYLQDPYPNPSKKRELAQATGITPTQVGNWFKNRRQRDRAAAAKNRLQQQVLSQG

In assay [2] the target is HOXA4 (Homo sapiens, UniProt Q00056 201-287, W262R).
Assay [3] concerns the target T2, SIX6 (Homo sapiens, UniProt O95475 114-200, L143V).
T2 sequence: T1 sequence with L30V, I54L

The target in assay [4] is T3, SIX6 (Homo sapiens, UniProt O95475 114-200, H141N).
T3 sequence: T1 sequence with H28N, I54L

The target in assay [5] is T4, SIX6 (Homo sapiens, UniProt O95475 114-200, T165P).
T4 sequence: T1 sequence with T52P, I54L

The target in assay [6] is T5, SIX6 (Homo sapiens, UniProt O95475 114-200, L167M).
T5 sequence: T1 sequence with I54M

In assay [7] the target is T6, SIX6 (Homo sapiens, UniProt O95475 114-200, L143M).
T6 sequence: T1 sequence with L30M, I54L

For assay [8], the target named is T7, SIX6 (Homo sapiens, UniProt O95475 114-200, L143I).
T7 sequence: T1 sequence with L30I, I54L

In assay [9] the target is T8, SIX6 (Homo sapiens, UniProt O95475 114-200, T165G).
T8 sequence: T1 sequence with T52G, I54L

For assay [10], the target named is HOXA4 (Homo sapiens, UniProt Q00056 201-287, R217L).
HOXA4 (Homo sapiens, UniProt Q00056 201-287, R217L), sequence (Q00056 201-287 R217L): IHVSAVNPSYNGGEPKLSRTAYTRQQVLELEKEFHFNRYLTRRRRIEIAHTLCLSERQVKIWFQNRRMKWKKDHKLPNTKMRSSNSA
In assay [11] the target is T9, SIX6 (Homo sapiens, UniProt O95475 114-200, T139Q).
T9 sequence: T1 sequence with T26Q, I54L

Assay [12] concerns the target T10, SIX6 (Homo sapiens, UniProt O95475 114-200, T165A).
T10 sequence: T1 sequence with T52A, I54L

Assay [13] addresses HOXA4 (Homo sapiens, UniProt Q00056 201-287).
The target of assay [14] is T11, SIX6 (Homo sapiens, UniProt O95475 114-200, L167V).
T11 sequence: T1 sequence with I54V

For assay [15], the target named is T12, SIX6 (Homo sapiens, UniProt O95475 114-200).
T12 sequence: T1 sequence with I54L

Assay [16] deals with T13, SIX6 (Homo sapiens, UniProt O95475 114-200, T165I).
T13 sequence: T1 sequence with T52I, I54L

Assay [17] addresses HOXA4 (Homo sapiens, UniProt Q00056 201-287, W262F).
In assay [18] the target is HOXA7 (Homo sapiens, UniProt P31268 116-202).
HOXA7 (Homo sapiens, UniProt P31268 116-202), sequence (P31268 116-202): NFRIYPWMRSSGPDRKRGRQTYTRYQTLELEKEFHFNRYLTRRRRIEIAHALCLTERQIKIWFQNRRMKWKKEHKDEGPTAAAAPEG
Assay [19] has as its target HOXA7 (Homo sapiens, UniProt P31268 116-202, W177C).

Residue numbers refer to the chain shown, from its start.

HOXA4 (Homo sapiens, UniProt Q00056 201-287, W262F), sequence (Q00056 201-287 W262F): as the sequence (Q00056 201-287 R217L) above, with L17R, W62F counted along it
HOXA4 (Homo sapiens, UniProt Q00056 201-287), sequence (Q00056 201-287): as the sequence (Q00056 201-287 R217L) above, with L17R counted along it
HOXA4 (Homo sapiens, UniProt Q00056 201-287, W262R), sequence (Q00056 201-287 W262R): as the sequence (Q00056 201-287 R217L) above, with L17R, W62R counted along it
HOXA7 (Homo sapiens, UniProt P31268 116-202, W177C), sequence (P31268 116-202 W177C): as the sequence (P31268 116-202) above, with W62C counted along it

For ACGCCGGG, the binding signal in the assay with SIX6 [1] was 9.17 upbm affinity estimate (log intensity, higher = more binding, comparable within an allelic series); with HOXA4 [2], 9.71 upbm affinity estimate (log intensity, higher = more binding, comparable within an allelic series); with SIX6 [3] it was 8.97 upbm affinity estimate (log intensity, higher = more binding, comparable within an allelic series); in the assay with SIX6 [4] it was 9.1 upbm affinity estimate (log intensity, higher = more binding, comparable within an allelic series); in the assay with SIX6 [5], 8.92 upbm affinity estimate (log intensity, higher = more binding, comparable within an allelic series); with SIX6 [6], 9.17 upbm affinity estimate (log intensity, higher = more binding, comparable within an allelic series). The binding signal was 9.18 upbm affinity estimate (log intensity, higher = more binding, comparable within an allelic series) with SIX6 [7]; 9.05 upbm affinity estimate (log intensity, higher = more binding, comparable within an allelic series) in the assay with SIX6 [8]; 9.16 upbm affinity estimate (log intensity, higher = more binding, comparable within an allelic series) in the assay with SIX6 [9]; 9.86 upbm affinity estimate (log intensity, higher = more binding, comparable within an allelic series) with HOXA4 [10]; 9.21 upbm affinity estimate (log intensity, higher = more binding, comparable within an allelic series) with SIX6 [11]; 9.2 upbm affinity estimate (log intensity, higher = more binding, comparable within an allelic series) in the assay with SIX6 [12]. In addition, the binding signal is 9.92 upbm affinity estimate (log intensity, higher = more binding, comparable within an allelic series) with HOXA4 [13]; 9 upbm affinity estimate (log intensity, higher = more binding, comparable within an allelic series) with SIX6 [14]; 9.15 upbm affinity estimate (log intensity, higher = more binding, comparable within an allelic series) with SIX6 [15]; 9.16 upbm affinity estimate (log intensity, higher = more binding, comparable within an allelic series) with SIX6 [16]; 9.88 upbm affinity estimate (log intensity, higher = more binding, comparable within an allelic series) with HOXA4 [17].
In the case of GCACGCCC, the binding signal in the assay with SIX6 [1] was 8.91 upbm affinity estimate (log intensity, higher = more binding, comparable within an allelic series); with SIX6 [3] it was 8.8 upbm affinity estimate (log intensity, higher = more binding, comparable within an allelic series); in the assay with HOXA7 [18] it was 8.55 upbm affinity estimate (log intensity, higher = more binding, comparable within an allelic series); with SIX6 [4], 8.92 upbm affinity estimate (log intensity, higher = more binding, comparable within an allelic series); with SIX6 [5], 8.82 upbm affinity estimate (log intensity, higher = more binding, comparable within an allelic series); with SIX6 [6], 8.88 upbm affinity estimate (log intensity, higher = more binding, comparable within an allelic series). Further, the binding signal with SIX6 [7] is 8.84 upbm affinity estimate (log intensity, higher = more binding, comparable within an allelic series); with SIX6 [8], 8.88 upbm affinity estimate (log intensity, higher = more binding, comparable within an allelic series); with SIX6 [9], 8.97 upbm affinity estimate (log intensity, higher = more binding, comparable within an allelic series); with SIX6 [11], 8.92 upbm affinity estimate (log intensity, higher = more binding, comparable within an allelic series); in the assay with SIX6 [12] it was 8.91 upbm affinity estimate (log intensity, higher = more binding, comparable within an allelic series); in the assay with SIX6 [14] it was 8.87 upbm affinity estimate (log intensity, higher = more binding, comparable within an allelic series). Further, the binding signal with SIX6 [15] was 8.94 upbm affinity estimate (log intensity, higher = more binding, comparable within an allelic series); with SIX6 [16], 8.8 upbm affinity estimate (log intensity, higher = more binding, comparable within an allelic series); with HOXA7 [19], 8.44 upbm affinity estimate (log intensity, higher = more binding, comparable within an allelic series).
Take CGGCTTCC: the binding signal was 9 upbm affinity estimate (log intensity, higher = more binding, comparable within an allelic series) with SIX6 [1]; 9.74 upbm affinity estimate (log intensity, higher = more binding, comparable within an allelic series) in the assay with HOXA4 [2]; 8.76 upbm affinity estimate (log intensity, higher = more binding, comparable within an allelic series) with SIX6 [3]; 8.87 upbm affinity estimate (log intensity, higher = more binding, comparable within an allelic series) in the assay with SIX6 [4]; 8.79 upbm affinity estimate (log intensity, higher = more binding, comparable within an allelic series) with SIX6 [5]; 8.83 upbm affinity estimate (log intensity, higher = more binding, comparable within an allelic series) in the assay with SIX6 [6]. Further, the binding signal is 9 upbm affinity estimate (log intensity, higher = more binding, comparable within an allelic series) with SIX6 [7]; 8.88 upbm affinity estimate (log intensity, higher = more binding, comparable within an allelic series) with SIX6 [8]; 9 upbm affinity estimate (log intensity, higher = more binding, comparable within an allelic series) in the assay with SIX6 [9]; 9.5 upbm affinity estimate (log intensity, higher = more binding, comparable within an allelic series) with HOXA4 [10]; 9.03 upbm affinity estimate (log intensity, higher = more binding, comparable within an allelic series) in the assay with SIX6 [11]; 8.96 upbm affinity estimate (log intensity, higher = more binding, comparable within an allelic series) with SIX6 [12]. Besides, the binding signal with HOXA4 [13] is 9.53 upbm affinity estimate (log intensity, higher = more binding, comparable within an allelic series); with SIX6 [14], 8.89 upbm affinity estimate (log intensity, higher = more binding, comparable within an allelic series); with SIX6 [15] it was 8.96 upbm affinity estimate (log intensity, higher = more binding, comparable within an allelic series); in the assay with SIX6 [16], 8.91 upbm affinity estimate (log intensity, higher = more binding, comparable within an allelic series); with HOXA4 [17] it was 9.63 upbm affinity estimate (log intensity, higher = more binding, comparable within an allelic series).
With GGGGGCCA, the binding signal in the assay with SIX6 [1] was 8.93 upbm affinity estimate (log intensity, higher = more binding, comparable within an allelic series); with HOXA4 [2] it was 9.65 upbm affinity estimate (log intensity, higher = more binding, comparable within an allelic series); in the assay with SIX6 [3] it was 8.85 upbm affinity estimate (log intensity, higher = more binding, comparable within an allelic series); with SIX6 [4], 8.92 upbm affinity estimate (log intensity, higher = more binding, comparable within an allelic series); in the assay with SIX6 [5], 8.83 upbm affinity estimate (log intensity, higher = more binding, comparable within an allelic series); with SIX6 [6], 9.04 upbm affinity estimate (log intensity, higher = more binding, comparable within an allelic series). In addition, the binding signal was 9.04 upbm affinity estimate (log intensity, higher = more binding, comparable within an allelic series) with SIX6 [7]; 8.87 upbm affinity estimate (log intensity, higher = more binding, comparable within an allelic series) with SIX6 [8]; 8.92 upbm affinity estimate (log intensity, higher = more binding, comparable within an allelic series) with SIX6 [9]; 9.62 upbm affinity estimate (log intensity, higher = more binding, comparable within an allelic series) in the assay with HOXA4 [10]; 9.03 upbm affinity estimate (log intensity, higher = more binding, comparable within an allelic series) in the assay with SIX6 [11]; 9.09 upbm affinity estimate (log intensity, higher = more binding, comparable within an allelic series) in the assay with SIX6 [12]. Also, the binding signal is 9.83 upbm affinity estimate (log intensity, higher = more binding, comparable within an allelic series) in the assay with HOXA4 [13]; 9.02 upbm affinity estimate (log intensity, higher = more binding, comparable within an allelic series) in the assay with SIX6 [14]; 9.03 upbm affinity estimate (log intensity, higher = more binding, comparable within an allelic series) in the assay with SIX6 [15]; 9.05 upbm affinity estimate (log intensity, higher = more binding, comparable within an allelic series) with SIX6 [16]; 9.79 upbm affinity estimate (log intensity, higher = more binding, comparable within an allelic series) in the assay with HOXA4 [17].
